In PubChem BioAssay (NCATS):
Values joined by “and” are separate entries in the source; they are usually repeats but may differ in a detail not shown here. Equal values may be shown once. A number with no mark means an inactive call. Inconclusive results are not listed. Entries that show only a call come without a potency. Active and inactive are the calls of the source. Unless noted, the call rests on the fitted dose curve; in most records, active means well fitted curve in the direction sought with a large enough effect; inconclusive means small, poorly fitted or top-dose-only effect, or another doubt; inactive means no such curve, though single readings can be large; an effect the other way counts as inactive or inconclusive.

System: not listed separately
Assay: Inducers of the Endoplasmic Reticulum Stress Response (ERSR) in human glioma: Validation (AID 504836)
Settings: human glioma cells, ER stress response reporter; series mostly up to 38.3 µM
Procedure, shortened: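 Stably transfected U87-MG human glioma cells carrying a GRP78-based luminescent sensor were seeded at 1000 cells/well, pin-dosed with compounds and incubated 16 h. Luciferase reagent was then added, and end-point luminescence was read after 10 min at room temperature.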

Row | Structure (SMILES) | outcome
1 | C1COC(NC(C2CC2)C2CC2)=N1 | inactive
2 | C=C(C)[C@H]1CN[C@H](C(=O)O)[C@H]1CC(=O)O | inactive
3 | CN=C(NC#N)NCCSCc1nc[nH]c1C | inactive
4 | COc1ccc2[nH]cc(CCNC(C)=O)c2c1 | inactive
5 | Cc1ncsc1CCCl | inactive
6 | NCCCNCCSP(=O)(O)O | inactive
7 | Nc1ncnc2c1ncn2[C@@H]1O[C@H](CO)[C@@H](O)[C@H]1O | inactive
8 | CC(C)c1cccc(C(C)C)c1O | inactive
9 | O=c1c(-c2ccc(O)cc2)coc2cc(O)cc(O)c12 | inactive
10 | O=c1[nH]oc2c1CCNC2 | inactive
11 | CCn1cc(C(=O)O)c(=O)c2cc(F)c(N3CCNC(C)C3)c(F)c21 (centres undefined) | inactive
12 | Cn1c(=O)c2[nH]cnc2n(C)c1=O | inactive
13 | CC(CCc1ccccc1)NCC(O)c1ccc(O)c(C(N)=O)c1 (centres undefined) | inactive
14 | CCC1(c2ccc(N)cc2)CCC(=O)NC1=O (centres undefined) | inactive
15 | NC(=O)N1c2ccccc2C=Cc2ccccc21 | inactive
16 | CC(=O)N1CCN(c2ccc(OC[C@H]3CO[C@](Cn4ccnc4)(c4ccc(Cl)cc4Cl)O3)cc2)CC1 | inactive
17 | CCN(CC)C(C)CN1c2ccccc2Sc2ccccc21 (centres undefined) | inactive

Row | Structure (SMILES) | outcome
18 | O=c1[nH]c(=O)n([C@H]2C[C@H](O)[C@@H](CO)O2)cc1Br | inactive
19 | Clc1ccc2nsnc2c1NC1=NCCN1 | inactive
20 | CC(C)N(CCC(C(N)=O)(c1ccccc1)c1ccccn1)C(C)C (centres undefined) | inactive
21 | CC(C)(C)NCC(O)c1ccccc1Cl (centres undefined) | inactive
22 | CC(=O)c1ccc(S(=O)(=O)NC(=O)NC2CCCCC2)cc1 | inactive
23 | O=C(O)CCCc1ccc(N(CCCl)CCCl)cc1 | inactive
24 | NC(N)=Nc1nc(CSCC/C(N)=N/S(N)(=O)=O)cs1 | inactive
25 | CN1C(=O)CCS(=O)(=O)C1c1ccc(Cl)cc1 (centres undefined) | inactive
26 | CCCCCCCCCCCCCCCC(=O)NCCO | inactive
27 | O=c1[nH]cnc2[nH]ncc12 | inactive
28 | CC[N+](CC)(CC)CCOc1cccc(OCC[N+](CC)(CC)CC)c1OCC[N+](CC)(CC)CC | inactive
29 | C[N+](C)(C)CCCCCC[N+](C)(C)C | inactive
30 | COc1cc(NS(C)(=O)=O)ccc1Nc1c2ccccc2nc2ccccc12 | inactive
31 | CN(C)C(=O)Oc1ccc[n+](C)c1 | inactive
32 | CC(C)NCC(O)c1ccc(NS(C)(=O)=O)cc1 (centres undefined) | inactive
33 | COc1ccc2c(c1OC)C(=O)O[C@H]2[C@@H]1c2cc3c(cc2CCN1C)OCO3 | inactive
34 | CCOC(=O)[C@H](CCc1ccccc1)N[C@@H](C)C(=O)N1[C@H](C(=O)O)C[C@H]2CCCC[C@@H]21 | inactive

Target: Ubiquitin carboxyl-terminal hydrolase 1 (Homo sapiens) (UniProt O94782)
Sequence (O94782 whole entry, looked up): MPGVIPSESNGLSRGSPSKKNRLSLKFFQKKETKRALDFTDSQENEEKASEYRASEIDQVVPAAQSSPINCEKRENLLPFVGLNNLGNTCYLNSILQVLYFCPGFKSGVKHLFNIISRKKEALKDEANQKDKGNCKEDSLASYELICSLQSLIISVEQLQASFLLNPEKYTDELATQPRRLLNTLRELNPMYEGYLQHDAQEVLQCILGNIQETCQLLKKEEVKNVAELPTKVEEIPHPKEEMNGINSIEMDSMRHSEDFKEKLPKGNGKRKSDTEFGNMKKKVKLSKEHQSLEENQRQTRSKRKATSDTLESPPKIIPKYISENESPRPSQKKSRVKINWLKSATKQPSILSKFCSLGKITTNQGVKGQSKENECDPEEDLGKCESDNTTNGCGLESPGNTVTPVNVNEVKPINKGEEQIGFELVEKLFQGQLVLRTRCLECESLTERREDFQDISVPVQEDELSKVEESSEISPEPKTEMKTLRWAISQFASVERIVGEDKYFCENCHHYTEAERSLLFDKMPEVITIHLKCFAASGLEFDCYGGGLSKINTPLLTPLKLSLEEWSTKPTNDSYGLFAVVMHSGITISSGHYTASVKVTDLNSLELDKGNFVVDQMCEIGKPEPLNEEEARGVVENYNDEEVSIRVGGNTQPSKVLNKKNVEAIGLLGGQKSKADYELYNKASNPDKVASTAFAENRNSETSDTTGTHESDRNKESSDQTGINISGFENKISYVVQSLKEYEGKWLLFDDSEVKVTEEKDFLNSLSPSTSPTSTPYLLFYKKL
Assay: Inhibitors of USP1/UAF1: Pilot qHTS (AID 504865);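 further: rhodamine fluorescence freed from ubiquitin-rhodamine substrate followed over time; top concentration of the series differs between compounds; nearly all actives have a fitted effect of over 35% in size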
Settings: purified USP1/UAF1, Ub-rhodamine cleavage fluorescence; series mostly up to 114 µM
Procedure, shortened: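 Enzyme-free wells gave the negative control, while test wells held 1nM USP1/UAF1 preincubated with compound for 15 min at room temperature. Ub-Rho at 150nM final started the reaction, and fluorescence at 480/540 nm was recorded kinetically.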

Row | Structure (SMILES) | Potency
35 | C=C(C)[C@H]1CN[C@H](C(=O)O)[C@H]1CC(=O)O | inactive
36 | Cc1ncsc1CCCl | inactive
37 | CC(C)c1cccc(C(C)C)c1O | inactive
38 | O=c1[nH]oc2c1CCNC2 | inactive
39 | CCC1(c2ccc(N)cc2)CCC(=O)NC1=O (centres undefined) | inactive
40 | CC(=O)N1CCN(c2ccc(OC[C@H]3CO[C@](Cn4ccnc4)(c4ccc(Cl)cc4Cl)O3)cc2)CC1 | inactive
41 | CC(C)N(CCC(C(N)=O)(c1ccccc1)c1ccccn1)C(C)C (centres undefined) | inactive
42 | CC(C)(C)NCC(O)c1ccccc1Cl (centres undefined) | inactive
43 | O=C(O)CCCc1ccc(N(CCCl)CCCl)cc1 | inactive
44 | CN1C(=O)CCS(=O)(=O)C1c1ccc(Cl)cc1 (centres undefined) | inactive
45 | CC[N+](CC)(CC)CCOc1cccc(OCC[N+](CC)(CC)CC)c1OCC[N+](CC)(CC)CC | inactive
46 | COc1ccc2c(c1OC)C(=O)O[C@H]2[C@@H]1c2cc3c(cc2CCN1C)OCO3 | inactive

System: not listed separately
Assay: qHTS for Inhibitors of ATXN expression: Validation of Cytotoxic Assay (AID 588349)
Settings: cytotoxicity counter-screen for ATXN expression inhibitors, cell viability; series mostly up to 57.1 µM
Procedure, shortened: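 Toxicity of test compounds toward HEK293 cells is scored from cellular ATP content measured by CellTiter Glo. Cells receive titrated doses and incubate 72 hr at 37 degrees C beforehand.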

Row | Structure (SMILES) | outcome
47 | C=C(C)[C@H]1CN[C@H](C(=O)O)[C@H]1CC(=O)O | inactive
48 | Cc1ncsc1CCCl | inactive
49 | CC(C)c1cccc(C(C)C)c1O | inactive
50 | O=c1[nH]oc2c1CCNC2 | inactive
51 | CCC1(c2ccc(N)cc2)CCC(=O)NC1=O (centres undefined) | inactive
52 | CC(C)N(CCC(C(N)=O)(c1ccccc1)c1ccccn1)C(C)C (centres undefined) | inactive
53 | CC(C)(C)NCC(O)c1ccccc1Cl (centres undefined) | inactive
54 | O=C(O)CCCc1ccc(N(CCCl)CCCl)cc1 | inactive
55 | CN1C(=O)CCS(=O)(=O)C1c1ccc(Cl)cc1 (centres undefined) | inactive
56 | COc1ccc2c(c1OC)C(=O)O[C@H]2[C@@H]1c2cc3c(cc2CCN1C)OCO3 | inactive

System: not listed separately
Assay: qHTS for Inhibitors of ATXN expression: Validation (AID 588378); further: nearly all actives have a fitted effect of over 75% in size
Settings: cell-based ATXN2 expression reporter assay, luminescence; series mostly up to 57.1 µM
Procedure, shortened: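 After a 2 h attachment and 24 h compound incubation, HEK293-ATXN2-FFLuc wells are read for fluorescence at 405 nm excitation/525 nm emission as a viability measure, then for Bright-Glo luminescence reflecting ATXN2 expression.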

Row | Structure (SMILES) | outcome
57 | C=C(C)[C@H]1CN[C@H](C(=O)O)[C@H]1CC(=O)O | inactive
58 | Cc1ncsc1CCCl | inactive
59 | CC(C)c1cccc(C(C)C)c1O | inactive
60 | O=c1[nH]oc2c1CCNC2 | inactive
61 | CCC1(c2ccc(N)cc2)CCC(=O)NC1=O (centres undefined) | inactive
62 | CC(C)N(CCC(C(N)=O)(c1ccccc1)c1ccccn1)C(C)C (centres undefined) | inactive
63 | CC(C)(C)NCC(O)c1ccccc1Cl (centres undefined) | inactive
64 | O=C(O)CCCc1ccc(N(CCCl)CCCl)cc1 | inactive
65 | CN1C(=O)CCS(=O)(=O)C1c1ccc(Cl)cc1 (centres undefined) | inactive
66 | COc1ccc2c(c1OC)C(=O)O[C@H]2[C@@H]1c2cc3c(cc2CCN1C)OCO3 | inactive

Target: Bile acid receptor (Homo sapiens) (UniProt Q96RI1)
Sequence (Q96RI1 whole entry, looked up): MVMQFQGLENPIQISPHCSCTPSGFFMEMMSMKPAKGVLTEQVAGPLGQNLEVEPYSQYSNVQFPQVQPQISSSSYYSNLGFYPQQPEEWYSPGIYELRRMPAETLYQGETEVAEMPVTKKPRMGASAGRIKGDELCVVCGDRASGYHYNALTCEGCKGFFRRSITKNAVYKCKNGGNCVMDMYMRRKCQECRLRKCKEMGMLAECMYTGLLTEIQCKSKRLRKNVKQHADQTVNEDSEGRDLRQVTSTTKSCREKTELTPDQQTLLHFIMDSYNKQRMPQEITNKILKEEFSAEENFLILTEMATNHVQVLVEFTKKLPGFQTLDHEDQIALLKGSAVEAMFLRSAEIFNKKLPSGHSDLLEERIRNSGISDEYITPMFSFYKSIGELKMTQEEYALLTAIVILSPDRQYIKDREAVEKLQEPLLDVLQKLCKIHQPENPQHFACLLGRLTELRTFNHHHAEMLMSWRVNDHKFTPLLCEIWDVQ
Assay: qHTS assay for small molecule agonists of farnesoid X receptor signaling (AID 588527; calls by dose curve)
Settings: HEK293T FXR-UAS-bla, beta-lactamase ratio, 16 h; stronger effect = higher value
Procedure, shortened: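 FXR-UAS-bla HEK293T, 10% dialyzed FBS; cpds up to 92 uM titration, 16 h 37 C; CCF4 dye 2 h RT; fluorescence. Normalized to chenodeoxycholic acid 100 uM (100%) and DMSO (0%); Hill fit gives EC50, efficacy.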

Row | Structure (SMILES) | activation
67 | CN=C(NC#N)NCCSCc1nc[nH]c1C | 1.62%
68 | COc1ccc2[nH]cc(CCNC(C)=O)c2c1 | 0.0339% and -2.2% and -1.63%
69 | O=c1c(-c2ccc(O)cc2)coc2cc(O)cc(O)c12 | -3.37%
70 | Cn1c(=O)c2[nH]cnc2n(C)c1=O | 0.492%
71 | CC(=O)N1CCN(c2ccc(OC[C@H]3CO[C@](Cn4ccnc4)(c4ccc(Cl)cc4Cl)O3)cc2)CC1 | -1.01%
72 | O=c1[nH]c(=O)n([C@H]2C[C@H](O)[C@@H](CO)O2)cc1Br | -3.6%
73 | CC(=O)c1ccc(S(=O)(=O)NC(=O)NC2CCCCC2)cc1 | -2.29% and -1.81%
74 | O=C(O)CCCc1ccc(N(CCCl)CCCl)cc1 | -2.97% and 0.833%
